Measurements published in PubChem BioAssay (Tox21).
Records with an inconclusive call do not appear. A number with no mark means an inactive call. Activity calls are given as the source filed them. Calls come from the whole dose curve.

Assay: qHTS assay to identify small molecule agonists or antagonists of the thyroid stimulating hormone receptor (TSHR) signaling pathway - wild type cell line counter screen (AID 1259384)
Settings: HEK293 wild type, cAMP HTRF counter-screen; series mostly up to 92.4 µM; cAMP activity change: at the top concentration
Source text: U.S. Tox21 Program National Center for Advancing Translational Sciences [NCATS] NIH Chemical Genomics Center [NCGC] U.S. Environmental Protection Agency [EPA] National Institutes of Environmental Health Sciences [NIEHS] National Toxicology Program [NTP] U.S. Food and Drug Administration [FDA] Tox21 Assay Overview: TSHR is the receptor for thyrotropin (thyroid stimulating hormone or TSH), a member of the glycoprotein hormone family. TSH is released by the anterior pituitary gland and is the main regulator of thyroid gland growth and development. Upon binding circulating thyrotropin, a G-protein signal cascade activates adenylyl cyclase and […] cAMP concentration is increased. cAMP is a key second messenger involved extensively in cellular signal transduction pathways associated with the majority of G-protein coupled receptors (GPCRs). The activation of these GPCRs by neurotransmitters, lipids, nucleotides, peptides and hormones results in the activation or the inhibition of plasma membrane-bound adenylate cyclase through heterotrimeric G-proteins. A cell-based TSHR-Hek293 assay can be used to identify TSHR agonists. To eliminate the false positive compounds identified from screening a cell-based TSHR-Hek293 cell line, cAMP assay in a wild type Hek293 cells was used as a counter screening.
Tox21 Assay Protocol Summary: Hek293 cells (wild type) were dispensed at 800 cells/4 uL/well in 1536-well white plates using a Multidrop dispenser. After the assay plates were incubated at a 37 C/5% CO2 incubator for 18 hrs, 23 nL of compounds dissolved in DMSO, positive controls or DMSO only was transferred to the assay plate by a pin tool, followed by 1 ul medium containing Ro20-1724. After 30 min of incubation at room temperature, 2.5 ul/well of cAMP-d2 and 2.5 ul/well of anti-cAMP-cryptate were added respectively into the assay plates using a Flying Reagent Dispenser. The plates were incubated at room temperature for 1 hr. The fluorescence intensity in the plates was measured using an Envision plate reader. Each test compound was measured at 15 concentrations and in triplicates.
% is set by controls: 0 for no effect and ±100 for the full control effect; potency is the fitted concentration of half-maximal effect.

Going from `SC1CCCCC1` to `O=C1CCCCCCCCCCCCCC1`, the “cAMP activity change” value falls from 4.71% to 0.761%.

Going from `C=Cc1ccc(O)c(OC)c1` to `CCN(CC)c1ccc(C=O)c(O)c1`, the “cAMP activity change” value falls from 6.48% to 3.13%.

Going from `CCNc1nc(NC(C)(C)C)nc(OC)n1` to `CCc1cccc(C)c1N(C(=O)CS(=O)(=O)O)C(C)COC` (stereo not given), the “cAMP activity change” value rises from -0.648% to 1.33%.

Compared with `CCCCCc1ccc(O)cc1`, `COC(=O)c1ccc([N+](=O)[O-])cc1` is lower in “cAMP activity change” value: 2.92% for the first, -2.01% for the second.

Going from `CCCCCCCCCC[N+](C)(CCCCCCCCCC)CCC[Si](OC)(OC)OC` to `CCCCC/C=C\C=C\C(=O)OCC`, the “cAMP activity change” value falls from 7.38% to 5.52%.

First: C=CCc1cc(S(=O)(=O)c2ccc(O)c(CC=C)c2)ccc1O
Second: CN[C@H]1CC[C@@H](c2ccc(Cl)c(Cl)c2)c2ccc(S(N)(=O)=O)cc21
The “cAMP activity change” value of the first is lower: 3.56% for the first, 4.4% for the second.

Compared with `O=C(Nc1ccccc1)c1cc(Cl)ccc1O`, `O=C1OCc2ccccc21` is higher in “cAMP activity change” value: 0.236% for the first, 3.49% for the second.

Going from `CCc1cccc(C)c1N(C(=O)C(=O)O)C(C)COC` (stereo not given) to `CCOC(=O)C1=NN(c2ccc(Cl)cc2Cl)C(C)(C(=O)OCC)C1` (stereo not given), the “cAMP activity change” value falls from 1.06% to 0.0383%.

Compared with `C=CC(=O)OCC(Br)CBr` (stereo not given), `CCC(=O)OC/C=C(\C)CCC=C(C)C` is higher in “cAMP activity change” value: -0.783% for the first, 0.451% for the second.

Going from `O=C(NCc1ncc(C(F)(F)F)cc1Cl)c1c(Cl)cccc1Cl` to `CN(C[C@@H](CC[N+]12CCC(C3CCCCC3)(CC1)CC2)c1ccc(Cl)c(Cl)c1)C(=O)c1cc(C(F)(F)F)cc(C(F)(F)F)c1`, the “cAMP activity change” value falls from 3.24% to -4.01%.

First: Nc1ccc(Oc2cccc(Oc3ccc(N)cc3)c2)cc1
Second: CO[Si](OC)(c1ccccc1)c1ccccc1
The “cAMP activity change” value of the first is higher: 2.12% for the first, -2.02% for the second.

Going from `CN1CCN(C)CC1` to `CCCC(C)C=O` (stereo not given), the “cAMP activity change” value rises from 0.047% to 3.16%.

First: NC(=O)C1CO1 (stereo not given)
Second: CC(C)C(=O)C(C)C
The “cAMP activity change” value of the first is lower: 1.1% for the first, 3.79% for the second.

Compared with `S=C1NC=NC2N=CNC12` (stereo not given), `O=C1CCC(=O)N1` is lower in “cAMP activity change” value: 4.29% for the first, -1.25% for the second.

Going from `Cc1ccc(Cl)c(N)c1Cl` to `c1ccc2occc2c1`, the “cAMP activity change” value rises from -0.503% to 7.68%.

In the case of `Cc1ccc(S(=O)(=O)C(I)I)cc1`, the Potency is reported as 9.69 µM (active).

In the case of `CC/C(=C(/c1ccc(O)cc1)c1ccc(OCCN(C)C)cc1)c1ccccc1`, the “cAMP activity change” value is reported as 3.74% [at 42.5 µM, active compounds read high].
For `Nc1ccc2c(S(=O)(=O)O)cccc2c1S(=O)(=O)O`, the “cAMP activity change” value was 5.36% [at 42.5 µM, active compounds read high].
For `CN1CCN(CCCN2c3ccccc3Sc3ccc(C(F)(F)F)cc32)CC1`, the “cAMP activity change” value was -2.33% [at 42.5 µM, active compounds read high].
With `CCCCNc1ccc(NCCCC)c2c1C(=O)c1ccccc1C2=O` the cAMP activity change was -7.38% [at 18.9 µM, active compounds read high].
For `CN(C/C=C/c1ccccc1)Cc1cccc2ccccc12`, the “cAMP activity change” value was 0.827% [at 42.5 µM, active compounds read high].
For `C/C(=C\c1ccc(C(=O)O)cc1)c1ccc2c(c1)C(C)(C)CCC2(C)C`, the “cAMP activity change” value was -0.447% [at 42.5 µM, active compounds read high].
In the case of `O=C1c2ccccc2C(=O)c2c(Cl)cccc21`, the “cAMP activity change” value is reported as -3.84% [at 42.5 µM, active compounds read high].
For `c1ccc(-c2ccc(C(c3ccccc3)n3ccnc3)cc2)cc1` (stereo not given), the “cAMP activity change” value was 0.14% [at 42.5 µM, active compounds read high].
For `CC(C)(C)c1cc(CCC(=O)OCCSCCOC(=O)CCc2cc(C(C)(C)C)c(O)c(C(C)(C)C)c2)cc(C(C)(C)C)c1O`, the “cAMP activity change” value was 3.16% [at 42.5 µM, active compounds read high].
